Reference: PubChem BioAssay AID1745853 (National Center for Advancing Translational Sciences (NCATS), 2022)
The whole screen tested about 25,000 compounds, of which about 970 (3.9%) were called active. Roughly 8% stayed inconclusive and do not appear here. The rule behind the calls is not given here. The entries come from a sample that favours actives as a whole.

Legend:
Test in all cases: Primary Screen for Target Class Profiling of Small Molecule Inhibitors of Methyltransferases
[1] = target: Catechol O-methyltransferase (Homo sapiens) (UniProt P21964); conditions: purified enzyme, MTase-Glo SAH luminescence; activity change, negative = inhibition: at 40 µM, stronger effect = lower value; outcome: 40 uM
Chain of Catechol O-methyltransferase (Homo sapiens) (P21964 whole entry, looked up): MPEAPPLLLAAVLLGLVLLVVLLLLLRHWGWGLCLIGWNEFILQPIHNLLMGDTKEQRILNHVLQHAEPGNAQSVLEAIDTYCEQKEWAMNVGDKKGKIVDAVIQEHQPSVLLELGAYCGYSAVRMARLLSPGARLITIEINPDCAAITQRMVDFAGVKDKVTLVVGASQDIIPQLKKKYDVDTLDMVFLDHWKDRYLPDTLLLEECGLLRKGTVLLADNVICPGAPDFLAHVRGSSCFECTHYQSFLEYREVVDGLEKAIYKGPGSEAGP
Text: (§1) PI: Matthew D. Hall Ph.D. and Quinlin M. Hanson Ph.D.
(§2) National Center for Advancing Translational Sciences (NCATS)
(§3) National Institute of Health (NIH), Rockville, MD
(§4) Target class profiling (TCP) is a chemical biology approach amenable to investigating understudied biological targets. TCP is achieved by developing a generalizable assay platform and applying it to screen a curated set of compound libraries against representative members of a target class. Small molecule methyltransferases (SMMTase) are a subclass of methyltransferase that act on metabolites to modulate signaling pathways, metabolize xenobiotics, or balance the available methyl pool. We screened four curated libraries totaling 27,574 unique compounds against the SMMTases nicotinamide N-methyltransferase (NNMT), phenylethanolamine N-methyltransferase (PNMT), histamine N-methyltransferase (HNMT), glycine N-methyltransferase (GNMT), catechol O-methyltransferase (COMT), and guanidinoacetate N-methyltransferase (GAMT). The data generated by this TCP can be leveraged for informed tool molecule development. For example, in the associated publication we identified a chemotype of HNMT-selective inhibitors. Additionally, we identified a putative SMMTase-selective inhibitor with potential as a tool molecule for studying broader methyltransferase biology.
(§5) High-through put screening assays were developed at the National Center for Advancing Translational Science (NCATS) for the enzymes NNMT, PNMT, HNMT, GNMT, COMT, and GAMT. Enzymatic activity was measured as a function of SAM cofactor conversion using the MTase Glo kit (Promega) for all enzymes. All assays were performed in 1536-well format with substrates and SAM concentrations at KM values. Enzyme concentration and assay timing were optimized for 10-20% SAM conversion. Initial screening of 27,574 compounds was done as single-point assays using the highest compound concentration (40 uM). […] These compounds were replated in 11-point dose response and assayed against NNMT, PNMT, HNMT, GNMT, COMT, GAMT, and a counter-assay. The IC50 and efficacy (maximal response) values were determined for each dose-response curve. These values are also accounted for in the area under the curve (AUC) values.
(§6) PROTOCOL TABLE (as described by Inglese J, Shamu CE and Guy RK. 2007)
(§7) SEQUENCE No. (e.g., 1, 2, 3, etc.); […] (e.g., Cells, Incubation, Reagent, etc.); VALUE; DESCRIPTION.
(§8) 1; Reagent; 2 uL; SMMTase Enzyme (2x) in reaction buffer, columns 1- 48.
(§9) 2; Reagent; 1 uL; SAM (4x) in reaction buffer, columns 1-48.
(§10) 3; Controls; 23 nL; DMSO in column 4; sinefungin in DMSO (0 uM - 40 uM) in 7-point 1:2 dilution series (n = 2) in column 2.
(§11) 4; Compounds; 23 nL; Columns 5-48.
(§12) 5; Reagent; 1 uL; Substrate (4x) in reaction buffer, columns 2-48.
(§13) 6; Time; 20-30 min; Incubation.
(§14) 7; Reagent; 1 uL; MTase-Glo reagent (5X), columns 1-48.
(§15) 8; Time; 30 min; Incubation.
(§16) 9; Reagent; 5 uL; MTase-Glo Detection reagent, columns 1-48.
(§17) 10; Time; 30 min; Incubation, luminescence evolution.
(§18) 11; Detection; Luminescence; ViewLux uHTS Microplate Imager (PerkinElmer).
(§19) NOTES (numbers refer to Sequence numbers above)
(§20) 1, 2, 5. White Medium Binding Greiner 1536-well plates (Cat #789175-F, Greiner Bio-One, Monroe, NC); Reaction buffer: 50 mM Tris, pH 8.0, 3 mM MgCl2, 1 mM EDTA, 50 mM NaCl, 1 mM DTT, and 0.1 mg/mL BSA. Evaporation was prevented by covering assay plates with metal lids containing holes to allow gas diffusion.
(§21) 1. Six SMMTase were profiled: HNMT, GNMT, PNMT, COMT, NNMT, GAMT
(§22) 5. The corresponding substrate was used for each enzyme: HNMT - 5.3 uM Histamine; GNMT - >500 uM Glycine; PNMT - 16.2 uM Norephinephrine; COMT - 13.7 uM Norephinephrine; NNMT - 3.8 uM Nicotinamide; GAMT - 2.5 uM Guanidinoacetate.6, 8, 10. Room temperature
(§23) 6. Final reaction conditions: 10 nM COMT, 5 uM SAM, 15 uM norepinephrine, 50 mM Tris, pH 8.0, 3 mM MgCl2, 1 mM EDTA, 50 mM NaCl, 1 mM DTT, and 0.1 mg/mL BSA; refer to tables 2 and S1 for specific timing.
8. […]

[2] = target: Glycine N-methyltransferase (Homo sapiens) (UniProt Q14749); conditions: purified enzyme, MTase-Glo SAH luminescence; measured here: GNMT inhibition; at 40 µM; stronger effect = lower value
Chain of Glycine N-methyltransferase (Homo sapiens) (Q14749 whole entry, looked up): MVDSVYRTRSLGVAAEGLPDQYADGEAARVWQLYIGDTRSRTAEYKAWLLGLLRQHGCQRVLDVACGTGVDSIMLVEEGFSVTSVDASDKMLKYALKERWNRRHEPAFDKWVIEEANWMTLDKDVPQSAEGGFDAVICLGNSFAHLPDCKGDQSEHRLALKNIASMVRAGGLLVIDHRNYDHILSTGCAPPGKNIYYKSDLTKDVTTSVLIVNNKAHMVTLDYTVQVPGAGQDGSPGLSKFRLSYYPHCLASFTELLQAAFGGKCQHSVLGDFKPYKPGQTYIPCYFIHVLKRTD
Text: as §1, §2, §3, §4, §5, §6, §7, §8, §9, §10, §11, §12, §13, §14, §15, §16, §17, §18, §19, §20, §21, §22, §23
8. […]

[3] = target: Guanidinoacetate N-methyltransferase (Homo sapiens) (UniProt Q14353); conditions: purified enzyme, MTase-Glo SAH luminescence; measured here: GAMT inhibition; at 40 µM; stronger effect = lower value
Text: as §1, §2, §3, §4, §5, §6, §7, §8, §9, §10, §11, §12, §13, §14, §15, §16, §17, §18, §19, §20, §21, §22, §23
8. […]

[4] = target: Histamine N-methyltransferase (Homo sapiens) (UniProt P50135); conditions: purified enzyme, MTase-Glo SAH luminescence; measured here: HNMT inhibition; at 40 µM; stronger effect = lower value
Chain of Histamine N-methyltransferase (Homo sapiens) (P50135 whole entry, looked up): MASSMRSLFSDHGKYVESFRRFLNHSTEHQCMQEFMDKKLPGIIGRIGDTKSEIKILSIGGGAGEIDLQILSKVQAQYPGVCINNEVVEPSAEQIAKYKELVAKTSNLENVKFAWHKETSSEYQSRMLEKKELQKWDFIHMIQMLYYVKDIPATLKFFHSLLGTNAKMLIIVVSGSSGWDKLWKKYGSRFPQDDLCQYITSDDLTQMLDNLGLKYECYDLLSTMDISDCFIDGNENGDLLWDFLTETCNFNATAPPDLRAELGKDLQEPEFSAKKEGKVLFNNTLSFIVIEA
Text: as §1, §2, §3, §4, §5, §6, §7, §8, §9, §10, §11, §12, §13, §14, §15, §16, §17, §18, §19, §20, §21, §22, §23
8. […]

[5] = target: Nicotinamide N-methyltransferase (Homo sapiens) (UniProt P40261); conditions: purified enzyme, MTase-Glo SAH luminescence; measured here: NNMT inhibition; at 40 µM; stronger effect = lower value
Chain of Nicotinamide N-methyltransferase (Homo sapiens) (P40261 whole entry, looked up): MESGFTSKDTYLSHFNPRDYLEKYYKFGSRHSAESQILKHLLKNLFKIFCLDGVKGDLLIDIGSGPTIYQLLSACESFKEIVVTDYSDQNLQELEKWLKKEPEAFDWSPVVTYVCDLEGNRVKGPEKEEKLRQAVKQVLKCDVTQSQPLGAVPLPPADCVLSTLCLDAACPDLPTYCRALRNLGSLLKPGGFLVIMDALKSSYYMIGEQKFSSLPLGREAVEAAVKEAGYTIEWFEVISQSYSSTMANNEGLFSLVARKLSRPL
Text: as §1, §2, §3, §4, §5, §6, §7, §8, §9, §10, §11, §12, §13, §14, §15, §16, §17, §18, §19, §20, §21, §22, §23
8. […]

[6] = target: Phenylethanolamine N-methyltransferase (Homo sapiens) (UniProt P11086); conditions: purified enzyme, MTase-Glo SAH luminescence; measured here: PNMT inhibition; at 40 µM; stronger effect = lower value
Chain of Phenylethanolamine N-methyltransferase (Homo sapiens) (P11086 whole entry, looked up): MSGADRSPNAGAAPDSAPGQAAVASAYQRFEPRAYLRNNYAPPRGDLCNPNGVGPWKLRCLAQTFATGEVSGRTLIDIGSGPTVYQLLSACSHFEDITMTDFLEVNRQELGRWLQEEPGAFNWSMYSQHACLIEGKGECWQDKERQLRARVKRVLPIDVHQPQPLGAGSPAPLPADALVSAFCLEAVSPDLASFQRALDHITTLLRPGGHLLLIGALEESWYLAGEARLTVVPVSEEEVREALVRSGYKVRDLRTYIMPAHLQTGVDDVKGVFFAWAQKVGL
Text: as §1, §2, §3, §4, §5, §6, §7, §8, §9, §10, §11, §12, §13, §14, §15, §16, §17, §18, §19, §20, §21, §22, §23
8. […]
% is set by controls: 0 for no effect and ±100 for the full control effect.

Structure (SMILES)	activity change, negative = inhibition [1]	activity change, negative = inhibition [2]	activity change, negative = inhibition [3]	activity change, negative = inhibition [4]	activity change, negative = inhibition [5]	activity change, negative = inhibition [6]
CN(Cc1cc(C2CC2)n[nH]1)C(=O)C(c1ccc(F)cc1)N(C)C (stereo not drawn)	3.85% (inactive)	1.91%	-0.305%	1.69%	0.211%	2.27%
CC(C)CCn1c(=O)c2ccc(C(=O)NC(C)C)cc2n2c(=O)n(CC(=O)Nc3ccccc3)nc12	3.2% (inactive)	2.47%	0%	-0.014%	2.58%	3.82%
COc1cc(NC(=O)Nc2cccc(CNC(=O)O[C@H]3CCOC3)c2)ccc1-c1cnco1	-2.73% (active)	-16.2%	1.61%	-89.1%	-22.8%	-6.4%
O=C(C1CCCC1)N1CCCC(c2noc(COc3ccccc3)n2)C1 (stereo not drawn)	-7.8% (inactive)	-8.83%	-9.57%	-5.83%	-18.3%	-10.2%
Cc1cc2c(cc3n2CC(C)(C(=O)NC2CCCCC2)N(C2CCCCCC2)C3=O)o1 (stereo not drawn)	3.65% (inactive)	2.96%	9.51%	3.49%	-0.25%	-2.76%
COc1cc(O)c(C(=O)CCc2ccc(O)cc2)c(O[C@@H]2O[C@H](CO)[C@@H](O)[C@H](O)[C@H]2O)c1	-58.4% (active)	-3.53%	-12.8%	2.69%	-20.7%	-1.39%
CCOCCCN1C(=O)c2cc3ccccc3n2CC1(C)C(=O)NCCC(C)C (stereo not drawn)	4% (inactive)	6.59%	4.89%	8.93%	10.6%	0.52%
NC(=O)c1cnc(NCCc2ccc(O)c(Cl)c2)nc1NCc1ccccc1	-21.7% (active)	-31.8%	-12.1%	-36%	-88.5%	-23.4%
CNC(=O)c1ccccc1Nc1nc(Nc2ccc(N3CCOCC3)cc2OC)ncc1Cl	1.38% (inactive)	-17.4%	6.33%	-0.939%	-26.5%	-6.85%
Cc1ccc(OCCC2CCN(C(=O)Cn3cnc4c3c(=O)n(C)c(=O)n4C)C2)cc1 (stereo not drawn)	-5.48% (inactive)	-7.34%	-5.09%	-2.32%	-21%	-7.16%
Cn1ccc(Nc2cc3c(cn2)CN(CCc2ccccc2)CCN3)n1	-9.44% (active)	-10.2%	-12.2%	-92.8%	-17.5%	-56.1%
NS(=O)(=O)c1ccc(F)c(C(=O)NCc2noc(-c3ccco3)n2)c1	-11.2% (inactive)	-7.86%	-7.24%	-3.67%	-12%	-1.94%
O=C(Nc1ccc2ncnc(N3CCCCC3)c2c1)C1CCCCC1	-91.5% (active)	-90.3%	-88.7%	-91.6%	-92.3%	-90.6%
CCOc1ccccc1CN1C(=O)c2ccc(-c3ccco3)n2CC1(C)C(=O)NC1CCCCC1 (stereo not drawn)	5.26% (inactive)	-1.1%	0%	5.47%	3.87%	0.061%
Cc1cccc(NC(=O)CSc2nnc3n(CC(C)C)c(=O)c4ccc(C(=O)NC(C)C)cc4n23)c1	2.32% (inactive)	0.335%	4.37%	4.71%	-3.04%	1.77%
COc1ccc(NC(=O)CSc2nnc3n(CCCOC(C)C)c(=O)c4ccccc4n23)cc1	6.36% (inactive)	1.3%	1.9%	7.77%	6.56%	5.87%
CN(C)[C@@H]1C(=O)C(C(N)=O)=C(O)[C@@]2(O)C(=O)C3=C(O)c4c(O)ccc(Cl)c4[C@@H](O)[C@H]3C[C@@H]12	-74.5% (active)	-24.2%	6.87%	3.22%	-8.53%	-5.78%
Cc1cc(C(=O)N2CCCCCC2CN2CCC(C)CC2)nn1C (stereo not drawn)	-10.6% (inactive)	0.743%	0.856%	0.525%	-2.25%	-1.05%
